# Screening data (PubChem)
# Many of the other results were omitted from the sample, so hits are more common in it than they were.
# TbREL1 primary: TbREL1 RNA ligase inhibitors, primary screen, biochemical, FRET fluorescence; inhibition, % at 9.66 µM; RNA-editing ligase 1, mitochondrial (Trypanosoma brucei brucei), P86926; TbREL1 RNA ligation; 0.49% of 89,000 active;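 active = inhibition above the mean inhibition across all screened compounds plus 3 SD, cut at about 11% in these data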;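 also: 0% = plate median of test wells and 100% = NSC42067 control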
# Target sequence (P86926 whole entry, looked up): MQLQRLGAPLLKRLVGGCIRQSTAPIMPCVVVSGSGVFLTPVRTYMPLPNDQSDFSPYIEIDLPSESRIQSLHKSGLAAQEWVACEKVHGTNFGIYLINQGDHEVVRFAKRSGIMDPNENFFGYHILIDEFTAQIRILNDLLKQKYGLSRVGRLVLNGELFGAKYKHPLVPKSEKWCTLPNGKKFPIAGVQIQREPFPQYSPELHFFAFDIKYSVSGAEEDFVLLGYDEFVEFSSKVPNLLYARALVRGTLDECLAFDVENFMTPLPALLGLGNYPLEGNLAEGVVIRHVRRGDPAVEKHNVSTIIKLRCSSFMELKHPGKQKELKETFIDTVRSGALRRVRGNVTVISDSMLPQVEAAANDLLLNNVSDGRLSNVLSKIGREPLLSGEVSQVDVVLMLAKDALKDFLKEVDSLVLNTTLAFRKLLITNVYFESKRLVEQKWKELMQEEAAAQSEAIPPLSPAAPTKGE
# TbREL1 confirm: TbREL1 RNA ligase inhibitors, confirmation, biochemical, FRET fluorescence, triplicate; shares compounds with TbREL1 primary; 37% of 390 active; inhibition, % at 9.66 µM; TbREL1 RNA ligation;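 active = mean inhibition across replicates above a set limit taken from the earlier primary screen, cut at about 11% in these data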;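 also: 0% = REL1 with substrate and DMSO and 100% = REL1 plus control inhibitor NSC42067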
# Numbers without * were called inactive.
SMILES,TbREL1 primary,others
O=C(NCc1ccco1)C1CCCN(S(=O)(=O)c2ccccc2F)C1 (stereo not drawn),7,
CC1CN(Cc2cc(=O)n3ccsc3n2)CC(C)O1 (stereo not drawn),1,
S=C(NCc1ccc(Cl)c(Cl)c1)NCc1ccco1,-1,
CC(=C\C=O)/C(C)=C/CC[C@@H]1O[C@@H]2C[C@@H]3O[C@](C)(C[C@H]4C[C@H](O)[C@@H]5O[C@@H]6C[C@H](O)[C@@H](C)O[C@@]6(C)CC[C@H]5O4)[C@@H](O)CC[C@@]3(C)O[C@H]2[C@@H](O)[C@@H]1C,0,
COc1ccc(CN(CCN2CCOCC2)C(=O)c2ccc(F)cc2Cl)cc1OC,1,
O=C(CSc1nc2ccccc2o1)NN=C/C=C\c1ccccc1[N+](=O)[O-],0,
COc1ccc(-n2c(SCC(=O)Nc3ccc4c(c3)OCCO4)nnc2-c2ccccc2)cc1,-2,
O=C(Nc1cc(Cl)ccc1F)C1CCCN(c2nnc(-n3cccc3)s2)C1 (stereo not drawn),0,
C#CCNC(=O)C[C@H]1C[C@@]2(C(=O)OC)C(=C[C@H](COCc3ccccc3)O[C@@H]2C)N(Cc2ccco2)C1=O,3,
COc1cc(C(=O)NC2CCCCN(C)C2=O)cc(OC)c1OC (stereo not drawn),-1,
O=C(C1CCCN(S(=O)(=O)c2ccc(F)cc2)C1)N1CCN(Cc2ccccc2)CC1 (stereo not drawn),-3,
CC1=NN(c2ccccc2)C(=O)/C1=C/N(C)C,12*,TbREL1 confirm=6
CC(=O)NS(=O)(=O)c1ccc(NC(=O)/C=C/c2ccco2)cc1,15*,TbREL1 confirm=12*
COC(=O)C1=C(C)N(C)C(=NCc2ccc(C(F)(F)F)cc2)NC1c1ccc(F)cc1 (stereo not drawn),7,
Nc1cccc(Nc2ccccc2)c1,-2,
CC(C)(C)c1ccc(C(=O)Nc2ccc(Cl)cc2)cc1,2,
CCCCCCSc1cc(-c2nc3ccc(Cl)cn3c2NC2CCCCC2)ccc1OC,-2,
CCCCNC(=O)C[C@@H]1C(=O)N(CCc2ccc(Cl)cc2)C2=CCCCC[C@]21C(=O)OC,-3,
COCCCNC(=O)C1CCN(S(=O)(=O)c2ccc3[nH]c(=O)oc3c2)CC1,19*,TbREL1 confirm=24*
Fc1ccc(NC(=S)Nc2ccc3nccnc3c2)cc1,13*,TbREL1 confirm=4
C[C@@H]1CCN(C2CC2)S(=O)(=O)c2c(cccc2N2CCC[C@@H]2C)O1,0,
c1ccc(-c2ccc(C3=Nn4c(nnc4-c4ccccc4)SC3)cc2)cc1,0,
O=c1c(-c2ccco2)[n+]([O-])c2ccccc2n1OCc1ccccc1,1,
CC(=O)c1cnc(N(C)C)s1,0,
Cc1ccc(C(=O)Oc2coc(CSc3ncccn3)cc2=O)cc1[N+](=O)[O-],-5,
SMILES,TbREL1 primary,others
Cc1c(NC(=O)C2CCCN(S(=O)(=O)c3ccc(F)cc3)C2)c(=O)n(-c2ccccc2)n1C (stereo not drawn),-2,
O=C(Nc1ccncc1)C1CCCN(S(=O)(=O)c2cccc3cccnc23)C1 (stereo not drawn),-4,
O=C(Nc1ccc(C(=O)NN2C(=O)c3ccccc3C2=O)cc1)c1ccccc1,0,
CN(C(=O)CSc1ncnc2sccc12)c1c(N)n(Cc2ccccc2)c(=O)[nH]c1=O,12*,TbREL1 confirm=2
CCN1CCN(CC(=O)Nc2cc(C(F)(F)F)ccc2OCCOC)CC1,15*,TbREL1 confirm=5
OC(c1ccccc1)(c1ccccc1)C1CCN(CCCOc2ccc(Cl)cc2)CC1,9,
O=CN1CCN(C(=O)C2CCN(c3ncnc4c3sc3cccc(F)c34)CC2)CC1,-3,
CCNC(=S)NNC(=O)c1cnccn1,5,
C[C@H]1[C@H](NC(=O)c2ccc(C(F)(F)F)cc2)CC[C@@]23CCCN2C(=O)CCC[C@@H]13,-4,
COc1ccc(-c2cnc(N)n2CC2CCCO2)cc1 (stereo not drawn),0,
COc1cc(-n2c(C)cc(O)cc2=O)ccc1Cl,1,
CCOC(=O)[C@]12CCCC3=C1N(CCC3)C(=O)[C@@H](CC(=O)N1CCC(c3ccccc3)CC1)C2,-2,
O=C(CN1CCOCC1)Nc1ccc2c(c1)OCCO2,12*,TbREL1 confirm=5
O=C(OCc1cn(Cc2cccc(F)c2F)nn1)N1CCCC1,-1,
Cc1ccc(-n2c(SCC(=O)c3ccc4ccccc4c3)nnc2-c2cccnc2)cc1,-5,
COCCOc1ccc(C(F)(F)F)cc1NC(=O)CN1C(=O)NC(C)(c2ccc3c(c2)OCO3)C1=O (stereo not drawn),-2,
CN1CCC(N[C@@H](Cc2c[nH]c3ccccc23)C(=O)NCCCc2ccccc2)(C(=O)NCCc2c[nH]c3ccccc23)CC1,-2,
CC(=O)c1ccc(-c2cc(C(C)=O)c3n(c2=O)CCC3)cc1,-2,
CCOc1ccc(NC(=O)CSc2nncc(=O)n2N)cc1,11*,TbREL1 confirm=1
CC(C)N1CCCCC(NC(=O)c2cccs2)C1=O (stereo not drawn),5,
O=C(NC1CCCCN(Cc2ccc(Cl)cc2)C1=O)c1ccc(Cl)cc1Cl (stereo not drawn),-2,
Cc1ccc(NC(=O)Cc2cccc(OC(F)(F)F)c2)c(S(=O)(=O)N2CCOCC2)c1,-4,
CCC(=O)c1ccc(OC(=O)c2cnccn2)cc1,17*,TbREL1 confirm=3
COc1ccc(/C=N/NC(=O)c2cccnc2)cc1,1,
C/C(CC(=O)Nc1ccccn1)=N\NC(=O)c1ccccc1O,22*,TbREL1 confirm=5
SMILES,TbREL1 primary,others
CCOc1cc(NC(=O)CCl)c(OCC)cc1NC(=O)CCl,12*,TbREL1 confirm=6
O=C(CN1CCCCC1)Nc1ccc(S(=O)(=O)N2CCCCCC2)cc1,-3,
COc1ccccc1/C=C/C(=O)NNC(=O)c1cccs1,11*,TbREL1 confirm=4
CCCOc1ccc(F)cc1-c1cc(C(=O)Nc2ccc(C)c(NS(C)(=O)=O)c2)[nH]n1,-1,
CCn1c(COc2ccc(C)cc2)nnc1SCC(=O)Nc1ccc(C(=O)OC)cc1,3,
CC(C)(N[C@@H](Cc1c[nH]c2ccccc12)C(=O)NCC(c1ccccc1)c1ccccc1)C(=O)NC1CCCCC1,-4,
O=C(OCc1cn(Cc2ccc(C(F)(F)F)cc2)nn1)N1CCOCC1,9,
COc1ccc2ccccc2c1C=Nn1c(-c2cc(-c3ccccc3)n[nH]2)n[nH]c1=S,-7,
O=C(NNc1cc(N2CCCC2)nc(N2CCCC2)n1)c1ccc([N+](=O)[O-])cc1,-5,
Cc1cccc(-n2c(=O)[nH]c3c(C(N)=O)nc(C(C)C)nc32)c1,0,
CN1C(=O)C(c2cn(C)c3ccccc23)(c2cn(C)c3ccccc23)c2ccccc21,-1,
O=c1c2cc3cc4c(cc3nc2ncn1CCc1ccccc1)OCO4,15*,TbREL1 confirm=2
Cc1onc(-c2ccccc2)c1C(=O)N(C)CCc1ccccn1,-1,
